Shown are actives, neighbours in structure and some others; about 2.3% of the full set was active somewhere.
Bcl-xL primary – inhibitors of human Bcl-xL, primary screen, biochemical, fluorescence polarization, HTS | Bcl-2-like protein 1 (Homo sapiens), Q07817 | GST-Bcl-xL / FITC-Bim BH3 peptide fluorescence polarization | inhibition, % at 10.9 µM | hit rate 0.7% among 320,000;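 active = inhibition above the mean of all tested compounds plus 3 SD, cutoff set per campaign, cut at about 30% in these data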;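 note: inhibitors lower millipolarization by displacing the labeled peptide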
Target sequence (Q07817 whole entry, looked up): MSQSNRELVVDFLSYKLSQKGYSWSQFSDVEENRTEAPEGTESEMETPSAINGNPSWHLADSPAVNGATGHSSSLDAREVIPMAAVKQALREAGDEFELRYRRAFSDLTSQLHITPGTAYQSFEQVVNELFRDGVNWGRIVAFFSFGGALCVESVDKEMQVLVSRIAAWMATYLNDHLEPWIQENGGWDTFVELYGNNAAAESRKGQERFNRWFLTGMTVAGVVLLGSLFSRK
MCL1-BIM inh – inhibitors of MCL1 binding to BIM-BH3, primary screen, biochemical, fluorescence polarization; GST-MCL1 / FITC-Bim-BH3 fluorescence polarization; Induced myeloid leukemia cell differentiation protein Mcl-1 (Homo sapiens), Q07820; inhibition, % at 10.9 µM; hit rate 0.68% among 320,000;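 active = inhibition above the mean inhibition of all tested compounds plus 3 SD, set per campaign, cut at about 40% in these data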;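 note: higher means more loss of mP so more displacement of Bim peptide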
Bim-Mcl-1 – inhibitors of Bim peptide binding to Mcl-1, primary screen, biochemical, bead-based flow cytometry, multiplex; Bim peptide-Mcl-1 binding; Induced myeloid leukemia cell differentiation protein Mcl-1 (Homo sapiens), Q07820; inhibition, % at 10 µM; AID 1009, 2008; hit rate 0.1% among 190,000; in the data active = inhibition above about 40%
Mcl1 Bid PPI – Mcl-1/Bid binding inhibitors, primary screen, biochemical, TR-FRET, 1536-well; TR-FRET Mcl-1/Bid-Dy647 peptide binding; AID 1021, 2008; inhibition, % at 21.7 µM; hit rate 0.97% among 220,000; Induced myeloid leukemia cell differentiation protein Mcl-1 (Homo sapiens), Q07820;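 active = compounds that cut the binding signal by more than half at the single screening dose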;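 note: His-tagged Mcl-1 with europium anti-His antibody binding Bid BH3 peptide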
GLD-1 TGE inh – GLD-1/TGE RNA complex disruptors, primary screen, biochemical, fluorescence polarization; AID 2280, 2010; purified GLD-1 + fluorescein TGE RNA; inhibition, % at 5.96 µM; Female germline-specific tumor suppressor gld-1 (Caenorhabditis elegans), Q17339; hit rate 0.44% among 320,000;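 active = percent inhibition above a per-plate cutoff, the plate mean of test compounds plus 3 SD, cut at about 30% in these data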
Mcl1-Noxa inh – Mcl-1/Noxa binding inhibitors, primary screen, biochemical, TR-FRET, 1536-well; Induced myeloid leukemia cell differentiation protein Mcl-1 (Homo sapiens), Q07820; TR-FRET Mcl-1/Noxa peptide binding, 2 h; inhibition, % at 21.7 µM; hit rate 1.5% among 220,000;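 active = compounds that cut the protein-peptide binding signal by more than 50% relative to plate controls in a single-dose test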;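 note: His-tagged Mcl-1 with rhodamine Noxa BH3 peptide and terbium anti-His antibody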
BCLXL inh confirm – Bcl-xL inhibitors blocking Bim BH3 binding, confirmation, counter-screen for MCL1 inhibitor project, biochemical, fluorescence polarization | shares compounds with MCL1-BIM inh | GST-Bcl-xL / FITC-Bim BH3 peptide FP binding | inhibition, % at 10.9 µM | hit rate 54% among 1,700 | AID 2166, 2009;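 active = inhibition above a cutoff equal to the mean inhibition of all tested compounds plus 3 SD, cut at about 30% in these data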
MCL1 inh confirm – inhibitors of MCL1 binding to BIM-BH3, confirmation, biochemical, fluorescence polarization, triplicate | shares compounds with MCL1-BIM inh | GST-MCL1 / FITC-Bim-BH3 fluorescence polarization | inhibition, % at 10.9 µM | hit rate 61% among 1,700;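 active = inhibition above the average of all tested compounds plus 3 SD, cut at about 40% in these data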
Numbers stand for hits; 0 = inactive; - = not tested or not shown.

SMILES	Bcl-xL primary	MCL1-BIM inh	Bim-Mcl-1	Mcl1 Bid PPI	GLD-1 TGE inh	Mcl1-Noxa inh	BCLXL inh confirm	MCL1 inh confirm
Cc1c2cc(O)c(=O)cc-2oc2cc(O)c(O)cc12	107	-	-	-	185	-	114	-
CC(=O)Nc1ccc(S(=O)(=O)N2CCN(C(=O)C3COc4ccccc4O3)CC2)cc1 (centres undefined)	0	0	-	-	0	-	-	-
CCCCC1=CC2=CC(=O)C(C)(OC(=O)c3ccc(Cl)nc3)C(=O)C2=CO1 (centres undefined)	52	66	-	-	68	-	48	65
COC(=O)[C@H](Cc1ccccc1)NC(=O)Cn1ccc(NC(=O)OCc2ccccc2)nc1=O	0	0	-	-	0	-	-	-
CCCCN(C(=S)Nc1ccc(F)cc1)c1c(N)n(CCC)c(=O)[nH]c1=O	0	0	0	0	0	0	-	-
CC1(C(=O)NNC(=O)c2ccc(=O)oc2)CC1Br (centres undefined)	37	58	-	0	0	0	41	52
O=C1CCNc2cc3ccccc3cc21	112	131	0	0	57	60	114	144
COc1ccc(CCNC(=O)c2c(N)no[n+]2[O-])cc1OC	0	96	0	0	0	0	0	0
Cc1nc(COC(=O)c2ccc(CO)cc2)cs1	0	0	0	0	0	0	-	-
CCCCCCCCCCCCCCCC(=O)OC(CC(=O)O)C[N+](C)(C)C (centres undefined)	0	85	-	-	0	-	0	0
CC(=O)OCC1=C(C(=O)O)N2C(=O)C(NC(=O)c3ccc(COc4cccc(Cl)c4Cl)o3)C2SC1 (centres undefined)	0	50.7	0	0	0	0	0	65.8
C=CCN1CCN(C(=O)c2oc3ccccc3c2C)CC1	0	0	-	-	0	-	-	-
Cc1ccc(Oc2nc3ccccc3n3cccc23)cc1	0	0	0	0	0	0	-	-
COCCN1C=C2C(=O)C(C)(OC(=O)CCC(=O)OC)C(=O)C=C2C=C1C1CC1 (centres undefined)	0	0	-	0	0	0	-	-
CC(=O)Nc1ccc(NC(=O)CCc2nc3sc4c(c3c(=O)[nH]2)CCCC4)cc1	0	0	-	-	0	-	-	-
Oc1ccc(-c2cn3c(n2)SCC3)cc1O	0	60	0	0	0	95	30	55
COc1ccc(NS(=O)(=O)c2ccc(NC(=S)NC(=O)c3cccc(F)c3)cc2)nn1	0	42	0	0	0	0	0	0
COc1ccccc1-n1nnnc1SCC(=O)Nc1ccc(C)c(N)c1	141	139	-	-	93	-	0	0
CC(=O)n1c(C=Nc2ccc(Cl)cc2)c(O)c2ccccc21	81	59	-	0	0	0	154	185
CN(C)S(=O)(=O)c1ccc(NC(=O)CN2C(=O)NC(Cc3ccccc3)C2=O)cc1 (centres undefined)	0	0	-	-	0	-	-	-
COC(=O)c1ccccc1NCc1cc(=O)oc2cc(O)c(O)cc12	0	60	-	-	0	-	0	65
Cc1cc(C(=O)NN)n[nH]1	0	56	-	0	0	0	0	0
CCOc1cc(-c2ccc(N)c(OCC)c2)ccc1N	148.2	174.0	0	0	126.8	0	134.1	183.1
CC(=O)c1ccc(N2CCN(C(=O)CCS(=O)(=O)c3ccc4c(c3)NC(=O)CS4)CC2)cc1	0	0	-	-	0	-	-	-
Nc1ccc(C(=O)N/N=C\c2cc(N=Nc3cccc4ccccc34)ccc2O)cc1	0	66	0	65	0	-	0	72

Source: PubChem BioAssay
